In ChEMBL document CHEMBL4513146, “CO-ADD screening of Karazin Kharkiv National University (Ukraine) compounds”:
Results with a measured potency or affinity are listed apart.

Key:
Klebsiella pneumoniae = conditions: Concentration 32 ug.mL-1;; ASSAY_TEST Inhibition of Bacterial Growth; detection method Absorption (OD600); MEDIA CAMHB; plate type 384well; NBS; CORNING #3640; time 18 hr
Candida albicans = conditions: Concentration 32 ug.mL-1; ASSAY_TEST Inhibition of Fungal Growth; detection method Absorption (OD530)
Cryptococcus neoformans = conditions: Concentration 32 ug.mL-1; ASSAY_TEST Inhibition of Fungal Growth; detection method Resazurin; Absorption (OD600-OD570); plate type 384well; NBS; CORNING #3640

SMILES	Inhibition (Klebsiella pneumoniae) [%]	Inhibition (Candida albicans) [%]	Inhibition (Cryptococcus neoformans) [%]
CCOc1ccc(NC(=O)Cn2nc3c(N4CCCC4)nccn3c2=O)cc1	9.68	0.82	-8.38
O=c1n(Cc2cccc(C(F)(F)F)c2)nc2c(S(=O)(=O)N3CCCCC3)cccn12	6.48	1.28	-8.66
Cc1cc(C)cc(Nc2nc(C)cc3nn(CC(=O)Nc4cc(F)cc(F)c4)c(=O)n23)c1	13.54	4.35	-10.24
Cc1nnc2c(=O)n(CC(=O)Nc3ccc(Cl)cc3)c3ccccc3n12	4.43	-0.59	-11.19
COc1cccc(-n2ccn3c(SCC(=O)Nc4ccc(C(C)C)cc4)nnc3c2=O)c1	-7.28	18.36	-10.59
COc1ccc(CNC(=O)Cn2nc3c(Sc4ccc(C)cc4C)nccn3c2=O)cc1	6.84	-0.37	-7.66
CCOC(=O)c1ccc(NC(=O)Cn2nc3c(SCc4ccc(Cl)cc4)nccn3c2=O)cc1	1.65	7.78	-18.54
COc1cccc(NC(=O)Cn2nc3c(Oc4ccccc4)nccn3c2=O)c1	-9.5	1.78	-2.51
Cc1cc(Br)ccc1NC(=O)Cn1nc2c(Sc3ccccc3)nccn2c1=O	5.06	6.68	-7.39
CC(C)c1nnc2c(=O)n(CC(=O)Nc3ccc(F)cc3)c3ccccc3n12	21.13	1.82	-21.16
O=C(Cn1nc2nc(Nc3ccc(F)cc3)ccn2c1=O)Nc1cc(F)ccc1F	11.06	4.41	-6.4
COc1cccc(NC(=O)Cn2nc3c(N4CCCC4)nccn3c2=O)c1	8.57	2.47	-12.87
O=c1n(Cc2cccc(C(F)(F)F)c2)nc2ccc(S(=O)(=O)N3CCCC3)cn12	10.57	0.2	-10.53
O=C(Cn1nc2c(Sc3ccccc3)nccn2c1=O)Nc1cccc(Cl)c1F	13.46	0.76	-9.38
O=S(=O)(c1ccc2nncn2c1)N(Cc1cc(F)cc(F)c1)c1cccc(F)c1	11.98	2.7	-8.32
COc1ccc2[nH]cc(C(=O)CSc3nnc4c(=O)n(-c5ccc(F)cc5)ccn34)c2c1	12.89	3.24	-7.69
Cc1ccc(-c2ccc3nn(CC(=O)Nc4ccc(Cl)cc4F)c(=O)n3n2)cc1	13.29	-0.74	-20.92
Cc1ccccc1CSc1nnc2c(=O)n(-c3ccc(Br)cc3)ccn12	3.65	15.24	-9.13
COc1ccccc1-n1ccn2c(SCc3ccc(Cl)cc3)nnc2c1=O	8.98	1.6	-13.63
COc1ccc(NC(=O)C(C)Sc2nnc3c(=O)n(-c4ccccc4)ccn23)cc1 (centres undefined)	12.19	1.79	-7.55
CCc1ccc(NC(=O)Cn2nc3ccc(SC(C)(C)C)nn3c2=O)cc1	14.6	4.19	-17.5
COc1cccc(CN(c2ccccc2)S(=O)(=O)c2ccc3nncn3c2)c1	0.32	2.69	-7.16
N#Cc1ccc(NC(=O)Cn2nc3c(Oc4ccccc4)nccn3c2=O)cc1	4.51	0.35	-7.22
COc1ccccc1NC(=O)Cn1nc2c3cc(-c4ccc(C)c(C)c4)nn3ccn2c1=O	17.54	-1.16	-22.56
Cc1ccc(NC(=O)Cn2nc3cc(C)nc(Nc4ccc(F)cc4)n3c2=O)cc1	11.23	3.22	-24.95
CCc1nnc2c(S(=O)(=O)N(Cc3cccc(F)c3)c3cccc(C)c3)cccn12	4.33	0.97	-1.17
COc1ccc(-c2cc3c4nnc(SCC(=O)NCc5ccc(C)cc5)n4ccn3n2)cc1	7.85	1.56	-10.46
CC1CCCN(c2nccn3c(=O)n(CC(=O)Nc4ccc5c(c4)OCO5)nc23)C1 (centres undefined)	1.66	-0.45	-11.4
